Some of the results follow. How many sequences the whole screen found active is unknown.

Data on 50 sequences can be found in the supplement of paper PMC3545927.

The target of the assay is furin, P09958. The assay can be described thus: furin cleavage Z-score vs untreated control; higher = more cleavage, active = 3.5 or more, inactive = 1 or less, 8 variable residues between constant flanks. The essentials:
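Read counts from sequencing released DNA gave abundance for each bead-bound 8-mer peptide–cDNA fusion cut by purified furin over 7.5, 15 or 30 min. The cleavage Z-score compares log counts with furin-free reactions after lowess adjustment and median absolute deviation scaling.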
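Note: purified furin at 1:10 enzyme:substrate in 50 mM HEPES pH 7.5.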

Chain of furin, P09958 (P09958 whole entry, the tested form may be a part): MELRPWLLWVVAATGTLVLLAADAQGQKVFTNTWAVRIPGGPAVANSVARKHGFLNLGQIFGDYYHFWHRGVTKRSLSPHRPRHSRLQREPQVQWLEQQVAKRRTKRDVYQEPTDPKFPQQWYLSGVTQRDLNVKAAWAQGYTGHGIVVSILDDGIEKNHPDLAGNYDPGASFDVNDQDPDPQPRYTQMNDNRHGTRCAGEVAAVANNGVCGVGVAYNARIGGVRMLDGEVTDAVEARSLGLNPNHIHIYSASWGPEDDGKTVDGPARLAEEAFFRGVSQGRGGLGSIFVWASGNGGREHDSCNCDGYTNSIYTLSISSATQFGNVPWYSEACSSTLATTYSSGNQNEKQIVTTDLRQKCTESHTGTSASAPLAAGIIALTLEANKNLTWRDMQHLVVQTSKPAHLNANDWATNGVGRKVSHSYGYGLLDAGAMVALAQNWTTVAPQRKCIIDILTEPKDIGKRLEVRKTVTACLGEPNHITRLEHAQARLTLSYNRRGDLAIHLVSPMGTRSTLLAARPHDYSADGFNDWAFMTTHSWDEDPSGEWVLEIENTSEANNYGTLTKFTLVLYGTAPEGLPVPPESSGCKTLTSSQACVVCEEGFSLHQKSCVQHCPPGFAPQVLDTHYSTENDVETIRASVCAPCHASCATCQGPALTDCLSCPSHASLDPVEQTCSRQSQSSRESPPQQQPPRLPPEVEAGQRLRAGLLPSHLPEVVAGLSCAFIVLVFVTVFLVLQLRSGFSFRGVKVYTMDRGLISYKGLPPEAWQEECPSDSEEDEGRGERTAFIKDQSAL

Regarding CAFLEVVTSTAGNASASA [HC2267], the “furin cleavage Z-score” value (7.5 min) was -1.17 (inactive), the “furin cleavage Z-score” value (15 min) is -0.113 (inactive) and the “furin cleavage Z-score” value (30 min) was -1.92 (inactive).
The corresponding values for CARAFTEAMTAGNASASA [HC1539] are 0.545 (inactive), -0.418 (inactive) and 0.0305 (inactive).
For the sequence CAVAYYRGLDAGNASASA [HC868], the “furin cleavage Z-score” value was 0.403 (inactive) (7.5 min), 1.75 (15 min) and -1.15 (inactive) (30 min).
The corresponding values for CAAHWGVLAGAGNASASA [HC336] are -1.27 (inactive), -1.2 (inactive) and -0.699 (inactive).
For CAEWLRKKRIAGNASASA [FS-418], the “furin cleavage Z-score” value is 0.96 (inactive) (7.5 min), 1.09 (15 min) and 1.3 (30 min).
In the same order, the values of CASLHLKKRIAGNASASA [FS-625] are -0.694 (inactive), -1.61 (inactive) and 0.811 (inactive).
In the same order, the values of CAIYCRKKRIAGNASASA [FS-806] are 2.51, 0.629 (inactive) and 4.48 (active).
In the same order, the values of CAKKRRKKRIAGNASASA [FS-936] are 3.69 (active), 6.37 (active) and 7.05 (active).
Regarding CAIQSRRKKIAGNASASA [FS-443], the “furin cleavage Z-score” value (7.5 min) is 0.424 (inactive), the “furin cleavage Z-score” value (15 min) is -0.328 (inactive) and the “furin cleavage Z-score” value (30 min) is 0.24 (inactive).
In the same order, the values of CAYREVPCHRAGNASASA [HC2429] are 1.27, -0.258 (inactive) and -1.27 (inactive).
The corresponding values for CACNDSLNTGAGNASASA [HC375] are -1.58 (inactive), 0.314 (inactive) and -2.54 (inactive).
For CAVVCCSMAYAGNASASA [HC2063], the “furin cleavage Z-score” value by setting is: (7.5 min) 0.877 (inactive); (15 min) 1.72; (30 min) 0.58 (inactive).
The corresponding values for CAKKIRGKRFAGNASASA [FS-672] are 6.75 (active), 8.84 (active) and 7.44 (active).
Consider CADRSRGKRFAGNASASA [FS-410], for which the “furin cleavage Z-score” value is 7.7 (active) (7.5 min), 10.3 (active) (15 min) and 8.8 (active) (30 min).
With CATTPSSGSWAGNASASA [HC55], the “furin cleavage Z-score” value was -0.371 (inactive) (7.5 min), -0.739 (inactive) (15 min) and -0.54 (inactive) (30 min).
As for CAVVCCSMSYAGNASASA [HC94], the “furin cleavage Z-score” value was 0.423 (inactive) (7.5 min), 0.141 (inactive) (15 min) and 0.568 (inactive) (30 min).
In the case of CADEVDGVDEAGNASASA [CS2], the “furin cleavage Z-score” value (7.5 min) is -0.934 (inactive), the “furin cleavage Z-score” value (15 min) was -0.925 (inactive) and the “furin cleavage Z-score” value (30 min) was -0.54 (inactive).
Consider CAPCTPLPAPAGNASASA [HC1195], for which the “furin cleavage Z-score” value reads like this: (7.5 min) -0.0603 (inactive); (15 min) -1.7 (inactive); (30 min) -1.53 (inactive).
Regarding CAPLRRFWRSAGNASASA [FS-1602], the “furin cleavage Z-score” value reads like this: (7.5 min) -0.433 (inactive); (15 min) -0.244 (inactive); (30 min) 0.194 (inactive).
With CAFSSRDERSAGNASASA [FS-588], the “furin cleavage Z-score” value (7.5 min) is -0.242 (inactive), the “furin cleavage Z-score” value (15 min) is -1.07 (inactive) and the “furin cleavage Z-score” value (30 min) is -1.76 (inactive).
The corresponding values for CADRSRRVRSAGNASASA [FS-1190] are 12.9 (active), 12.1 (active) and 9.2 (active).
The corresponding values for CAHLKRDTEDAGNASASA [FS-2863] are -0.885 (inactive), 0.879 (inactive) and -0.411 (inactive).
The corresponding values for CASAGHTVSGAGNASASA [HC356] are -0.221 (inactive), -0.0745 (inactive) and 0.22 (inactive).
For CASAGRHVRSAGNASASA [FS-1408], the “furin cleavage Z-score” value is, setting by setting: (7.5 min) 8 (active); (15 min) 10.8 (active); (30 min) 7.16 (active).
The corresponding values for CALELRRVRSAGNASASA [FS-605] are 0.493 (inactive), 1.94 and 2.52.
Consider CAPKSRIVRSAGNASASA [FS-369], for which the “furin cleavage Z-score” value was 14.9 (active) (7.5 min), 13.8 (active) (15 min) and 11.4 (active) (30 min).
The corresponding values for CAHLKRRVRSAGNASASA [FS-793] are 11.8 (active), 10.6 (active) and 9.61 (active).
In the same order, the values of CAVVCCSCSYAGNASASA [HC2060] are -1.87 (inactive), -2.14 (inactive) and -0.914 (inactive).
In the same order, the values of CAVNCCSMSYAGNASASA [HC2021] are 0.193 (inactive), 1.19 and -0.734 (inactive).
Regarding CAMEYCSQHLAGNASASA [HC1709], the “furin cleavage Z-score” value (7.5 min) is 1.22, the “furin cleavage Z-score” value (15 min) is 0.203 (inactive) and the “furin cleavage Z-score” value (30 min) was 0.301 (inactive).
As to CAVVGTTDRSAGNASASA [HC418], the “furin cleavage Z-score” value reads like this: (7.5 min) 0.937 (inactive); (15 min) 1.04; (30 min) 0.404 (inactive).
The corresponding values for CAAVGRRVRSAGNASASA [FS-12] are 9.92 (active), 9.75 (active) and 7.92 (active).
In the same order, the values of CASEARMVRSAGNASASA [FS-1079] are 1.59, 3.05 and 3.76 (active).
In the same order, the values of CANIVDVQYLAGNASASA [HC508] are -0.996 (inactive), -0.739 (inactive) and -1.04 (inactive).
Consider CAVWARPDYNAGNASASA [HC1304], for which the “furin cleavage Z-score” value is, setting by setting: (7.5 min) 0.568 (inactive); (15 min) -0.706 (inactive); (30 min) -1.06 (inactive).
For the sequence CASTAAQTFLAGNASASA [HC692], the “furin cleavage Z-score” value by setting is: (7.5 min) -0.854 (inactive); (15 min) -1.17 (inactive); (30 min) 0.0229 (inactive).
The corresponding values for CAREKRHRKKAGNASASA [FS-2007] are -1.19 (inactive), -0.208 (inactive) and -0.665 (inactive).
On to CAREKRDSVCAGNASASA [FS-1851], for which the “furin cleavage Z-score” value reads like this: (7.5 min) 1.11; (15 min) -0.614 (inactive); (30 min) 2.31.
For the sequence CAREKRQAKHAGNASASA [FS-2255], the “furin cleavage Z-score” value (7.5 min) was 8.15 (active), the “furin cleavage Z-score” value (15 min) is 10.9 (active) and the “furin cleavage Z-score” value (30 min) is 9.4 (active).
The corresponding values for CAREKKDVLAAGNASASA [FS-2484] are 0.263 (inactive), 0.353 (inactive) and 1.5.
In the same order, the values of CAREKRDVQPAGNASASA [FS-1693] are 10.8 (active), 12.3 (active) and 8.99 (active).
In the same order, the values of CAPTYSWGENAGNASASA [HC423] are 0.499 (inactive), -1.13 (inactive) and 0.237 (inactive).
As for CALTDPSHITAGNASASA [HC1248], the “furin cleavage Z-score” value (7.5 min) was -1.48 (inactive), the “furin cleavage Z-score” value (15 min) is 0.964 (inactive) and the “furin cleavage Z-score” value (30 min) was -1.35 (inactive).
Regarding CAYSWGENDTAGNASASA [HC424], the “furin cleavage Z-score” value by setting is: (7.5 min) -0.162 (inactive); (15 min) -1.61 (inactive); (30 min) 0.0496 (inactive).
The corresponding values for CAGQARWKRPAGNASASA [FS-656] are 0.0361 (inactive), 0.0218 (inactive) and -0.505 (inactive).
For CALTYRAKRTAGNASASA [FS-1033], the “furin cleavage Z-score” value (7.5 min) was 10.2 (active), the “furin cleavage Z-score” value (15 min) was 12 (active) and the “furin cleavage Z-score” value (30 min) was 9.3 (active).
In the same order, the values of CALQGREQLTAGNASASA [FS-1882] are 0.515 (inactive), -3.14 (inactive) and -0.352 (inactive).
As for CAYSQRWKRTAGNASASA [FS-904], the “furin cleavage Z-score” value was 8.92 (active) (7.5 min), 9.32 (active) (15 min) and 7.56 (active) (30 min).
In the same order, the values of CALQRRWKRTAGNASASA [FS-685] are 12.5 (active), 11.8 (active) and 10 (active).
In the case of CALTTSCGNTAGNASASA [HC1513], the “furin cleavage Z-score” value (7.5 min) was 0.0451 (inactive), the “furin cleavage Z-score” value (15 min) was -1.21 (inactive) and the “furin cleavage Z-score” value (30 min) was -0.123 (inactive).
